Screens (PubChem)
SKN-1 block: inhibitors of C. elegans SKN-1. C. elegans VP596 Pgst-4::GFP/RFP ratio, acrylamide-induced, 24 h. inhibition, % at 21.8 µM. 0.49% of 360,000 active;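 active = interference check ratio from 0.5 to 1.5 plus GFP to RFP signal ratio inhibition reaching or exceeding a fixed threshold, cut at about 30% in these data, passing the limit was not always enough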
NR3A LBD binder: modulators (binders) of human NR3A ligand-binding domain; AID 1259313; 2.5% of 340,000 active; Tm shift relative to glycine control, % at 25 µM; NR3A LBD differential scanning fluorimetry, Tm shift; 0% = protein alone, 100% = glycine-bound protein;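 active = melting temperature shift of at least 10% of the positive control shift, at one fixed dose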
esBAF inh: inhibitors of esBAF chromatin remodeling in mouse ES cells; reporter increase, % at 12.5 µM; AID 602393; 2% of 350,000 active; Bmi1-luciferase knock-in reporter, 24 h; 100% = twice the neutral-well signal; in the data active = activation above about 40%; inconclusive = no clear call, values can overlap the other calls;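 also: 0% = median of the plate's neutral control wells and 100% = double that signal; a rise in the Bmi1 reporter signal indicates esBAF inhibition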
Vif imaging: inhibitors of HIV Vif; 0.35% of 340,000 active; HEK293T cells, Vif self-association by quenched fluorescence, imaging, 24 h; AID 602346; inhibition, % at 7.49 µM; in the data active = inhibition above about 50%, passing the limit was not always enough; inconclusive = no clear call, values can overlap the other calls; inactive = below about 31%
SMARCA2 activ: SMARCA2 function activation, primary screen | MG213 cells, MMTV-luciferase reporter, dexamethasone, overnight | activation, % at 9.1 µM | 1% of 370,000 active | AID 652017; in the data active = activation above about 7.8%;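 also: 0% = vehicle wells and 100% = reference activator wells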
NadD block: NadD (S. aureus) enzyme inhibition; purified NadD enzyme, colorimetric absorbance read-out; inhibition, % at 20 µM; 0.78% of 360,000 active; in the data active = inhibition above about 26%
Active calls of the source: *. Only some compounds are listed: those with a hit (about 5.2% of all), similar ones and a draw of the others.

How did O=C(N/N=C/c1ccsc1)c1cc2ccccc2o1 do in these assays?
SKN-1 block: -6.7; NR3A LBD binder: 3.1; esBAF inh: 24.5; Vif imaging: 1.5; SMARCA2 activ: 2.4; NadD block: -5.6

What do the screens show for `COc1ccc(OC)c(/C=N\NC(=O)c2cc3c(ccc4ccccc43)o2)c1`?
SKN-1 block: 15.8; NR3A LBD binder: 22.5*; esBAF inh: -2.5; Vif imaging: -1.6; SMARCA2 activ: -0.9; NadD block: 22.6

How did Clc1ccccc1-c1nc(-c2ccncc2)no1 do in these assays?
SKN-1 block: 45.9*; NR3A LBD binder: -2.4; esBAF inh: 12.6; Vif imaging: 3.0; SMARCA2 activ: 5.5; NadD block: 0.8

How did COc1cc(C2Nc3cc(Cl)c(S(N)(=O)=O)cc3S(=O)(=O)N2)cc(OC)c1OC (stereo not given) do in these assays?
SKN-1 block: -11.0; NR3A LBD binder: 1.0; esBAF inh: -0.9; Vif imaging: 0.4; SMARCA2 activ: -7.0; NadD block: -0.4

What do the screens show for `CO[C@H]1CC[C@H]2CCN(C)C(=O)[C@H](C)[C@H](OC)CN(C)C(=O)c3cccc(C#N)c3OC[C@@H]1O2`?
esBAF inh: 2.4

Results for Cc1ccc(NS(=O)(=O)c2ccc(NC(=O)c3ccc(-c4ccccc4)cc3)cc2)c(C)c1 ?
SKN-1 block: -3.6; NR3A LBD binder: 10.1*; esBAF inh: 4.6; SMARCA2 activ: -0.1; NadD block: 19.0

How did Cc1ccc(C(=O)C[n+]2cccc3ccccc32)cc1 do in these assays?
SKN-1 block: -17.1; NR3A LBD binder: 0.3; esBAF inh: -0.5; Vif imaging: -15.4; SMARCA2 activ: 5.2; NadD block: -2.3

What do the screens show for `O=C(NC1CCCCC1)c1cc(-c2ccc(Cl)cc2)on1`?
SKN-1 block: -0.1; NR3A LBD binder: -0.8; esBAF inh: 49.2*; Vif imaging: 20.5; SMARCA2 activ: 4.8; NadD block: 0.0

How did Cc1ccc2cc(CN(CCN(C)C)C(=O)Nc3ccc(Cl)cc3)c(=O)[nH]c2c1 do in these assays?
SKN-1 block: -8.5; NR3A LBD binder: 11.2*; Vif imaging: -6.4; SMARCA2 activ: 0.2; NadD block: -6.9

How did O=C(C[C@H]1CC[C@@H]2[C@H](COC[C@H](O)CN2C(=O)c2ccccc2)O1)Nc1ccccc1 do in these assays?
esBAF inh: 2.3

How did O=C(c1ccccn1)N1C[C@@H]2[C@H](c3ccccc31)[C@@H](CO)N2C(=O)C1CC1 do in these assays?
esBAF inh: -1.4

Results for C[C@@H]1CN([C@@H](C)CO)C(=O)c2cc(NS(=O)(=O)c3cccs3)ccc2O[C@@H](C)CCCCO[C@H]1CN(C)CC1CCCCC1 ?
esBAF inh: 2.9

Results for COc1cc(OC)cc(C(=O)NCC(=O)OCC(=O)c2cc(C)n(Cc3ccco3)c2C)c1 ?
SKN-1 block: 6.7; NR3A LBD binder: 18.6*; Vif imaging: 4.9; SMARCA2 activ: -0.8; NadD block: -0.4

What do the screens show for `CC(=O)Nc1cccc(-c2csc(Nc3cc(C)ccn3)n2)c1`?
SKN-1 block: 10.4; NR3A LBD binder: 10.0*; esBAF inh: 48.5*; Vif imaging: -10.0; SMARCA2 activ: 4.9; NadD block: 1.2

How did O=C(O)/C=C/c1cccc(NC(=O)Nc2ccc([N+](=O)[O-])cc2)c1 do in these assays?
SKN-1 block: 3.1; NR3A LBD binder: 17.9*; esBAF inh: 0.4; Vif imaging: -1.8; SMARCA2 activ: -1.8; NadD block: -6.5

How did COc1ccc(N=Cc2oc3ccc4ccccc4c3c2O)cc1 do in these assays?
SKN-1 block: 9.1; NR3A LBD binder: 14.9*; Vif imaging: -0.5; SMARCA2 activ: 2.5; NadD block: -2.1

How did O=C(Nc1cccnc1)Nc1cccc([N+](=O)[O-])c1 do in these assays?
SKN-1 block: 2.3; NR3A LBD binder: 7.3; esBAF inh: -5.8; Vif imaging: 0.3; SMARCA2 activ: -0.9; NadD block: -2.4

Results for Cc1csc(NC(=O)CCCc2cccs2)n1 ?
SKN-1 block: -10.2; NR3A LBD binder: -0.8; esBAF inh: inconclusive; Vif imaging: 1.3; SMARCA2 activ: 2.2; NadD block: -4.3
